# Experimental data from PubChem BioAssay AID445 (National Center for Advancing Translational Sciences (NCATS), 2006).
# Out of some 110,000 compounds screened, about 40 (0.04%) were called active. Another 22% or so got no clear call; they are omitted. The call rests on the fitted dose curve; in most records, active means well fitted curve in the direction sought with a large enough effect in the signal ratio (not every such curve was filed as active); inconclusive means small, poorly fitted or top-dose-only effect, or a change in a side signal; inactive means flat fitted curve, though single readings scatter; the % refers to the signal ratio. The sample as a whole holds a higher share of actives than the screen did.
# Assay: IkB Signaling;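 on IkBa stabilization activation: 0% = basal untreated cells and 100% = reference inhibitor full response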
# Details: ABC-DLBCL IkBa-CBG/CBR dual luciferase ratio, 4 h; series mostly up to 57.1 µM; IkBa stabilization activation: at the top concentration
# From the text: NIH Molecular Libraries Screening Centers Network [MLSCN]
# NIH Chemical Genomics Center [NCGC]
# Nuclear factor kappa-B (NF-kappa-B) plays an important role in normal B cell development and survival. Diffuse large B cell lymphoma (DLBCL) is the most commonly observed type of non-Hodgkin's lymphoma. Gene expression analysis has identified an activated B cell-like subtype of DLBCL (ABC-DLBCL) which expresses known NF-kappa-B target genes. […] However, targets upstream of IKK have been largely unexplored and so nodes upstream of IKK in the NF-kappa-B pathway remain untested due to the lack of chemical probes.
# A cell-sensor assay for I-kappa-B-alpha stabilization was developed with NIH investigator Dr. R. Eric Davis in Dr. Louis M. Staudt's laboratory. The assay uses green (CBG68) and red (CBR) emitting beetle luciferases [Chroma-Glo(TM) developed by Promega Corp.] where the green luciferase is fused to I-kappa-B-alpha and the red luciferase is present in its native state. Both luciferase genes are stably present in the OCI-Ly3 human ABC DLBCL cell line, but their expression is under the control of tetracycline-inducible promoters. Following the addition of doxycycline to induce expression of the luciferases, the green luminescence in control cultures rises only slowly because the CBG fusion partner I-kappa-B-alpha is targeted by IKK activity for rapid degradation. In contrast, green luminescence rises rapidly in the presence of proteasome inhibitors or IKK inhibitors. The rise in red luminescence of CBR is not affected by proteasome or IKK inhibitors, and serves as normalization for cell number and nonspecific effects. Compounds were screened as a concentration-titration series that ranged from 57 uM to 0.7 nM.
# NCGC Assay Protocol Summary:
# Cells were seeded in 1536-well plates at 5000 cells/3ul in IMDM medium containing 0.5% FBS, w/o phenol red, L-glutamine, 25 mM HEPES, 3 mg/ml sodium bicarbonate. After centrifugation for 1 min. at 1000 rpm, 23 nl of compounds or DMSO were delivered to each well using a pin tool. Then 1ul 80ng/ml doxycycline was dispensed into white solid 1536-well plates and the plates were incubated at 37C/5% C02 in a cell incubator for 4 hrs. Then 4 ul Chroma-Glo luminescent substrate mix (Promega) was added to each well. The plate was incubated at R.T. for 10-15 min. The plates were measured on a ViewLux plate reader for green luminescence (540/20 nm filter) and red luminescence (618/8 nm filter). The green and red luminescent signals were corrected for red and green luminescence filter overlap using previously determined filter calibration constants (determined using the procedure outlined in the Promega Technical Manual). The %Activity was determined from the ratio of corrected green/red luminescent values. Green luminescent and ratio %Activity was determined by normalizing to the difference in signal between basal cells (0% Activity) and cells incubated with 10 uM of the proteasome inhibitor MG-132 (100% Activity). Red luminescent %Activity was normalized to the difference between red luminesence in basal cells (0%Activity) and zero luminescence (-100% Activity).
# Concentration-response curves were fitted to the signals arising from the green luminescence (I-kappa-B-alpha-luciferase fusion; IkB-luc) and the red luminescence (unfused luciferase; luc) as well as the calculated ratio. The concentration-effect curves were then classified based on curve quality (r2), response magnitude and degree of measured activity. Compounds were then categorized based on their concentration-response curves for all three datasets (Ikb-luc, luc and ratio).
# Keywords: IKK, I-kappa-B, IkB, IkBa, cytotoxicity, luminescence, MLSMR, MLSCN, NIH Roadmap, qHTS, NCGC
# Potency means the concentration at half of the fitted maximal effect.
Structure (SMILES),IkBa stabilization activation,Potency
CCOC(=O)c1cccc(NC(=O)Cn2cnc3nc4c(cc3c2=O)CCCC4)c1,4.01% (inactive),
COCCn1c(CCC(=O)Nc2cc(C)ccc2C)nc2cccnc21,1.81% (inactive),
CCCCC(=O)OC1=CN(Cc2ccccc2)S(=O)(=O)c2ccccc21,1.1% (inactive),
COc1ccc(C)cc1NC(=O)C(=O)NCCc1sc(-c2cccc(C)c2)nc1C,-0.998% (inactive),
Cc1ccc2ncc(C(=O)Nc3ccc(OC(F)(F)F)cc3)c(=O)n2c1,-2.93% (inactive),
Cc1cc2oc(C(=O)N(Cc3ccc(Cl)cc3)Cc3ccco3)c(C)c2cc1Cl,-1.24% (inactive),
Cc1oc2c(c1C(=O)Nc1ccc(F)c(F)c1)C1=NCCN1C=N2,0.228% (inactive),
Cc1ccc2sc(N(Cc3cccnc3)C(=O)C3COc4ccccc4O3)nc2c1C (stereo not drawn),-0.437% (inactive),
CCC1=Nc2cc(C(=O)NCCCOC(C)C)ccc2Sc2ccc(C)cc21,-2.32% (inactive),
CCOC(=O)C1CCN(S(=O)(=O)c2ccc3c(c2)N(C)C(=O)CC(=O)N3C)CC1,0.0845% (inactive),
CC(=O)N1CCCc2cc(S(=O)(=O)Nc3ccc(Cl)cc3F)ccc21,0.612% (inactive),
CSc1ccc(C2c3c(oc4ccccc4c3=O)C(=O)N2CCCN2CCOCC2)cc1 (stereo not drawn),-1.64% (inactive),
COC(=O)c1ccccc1NC(=O)c1ccc(COc2ccccc2Cl)o1,-2.65% (inactive),
CCCCNC(=O)c1ccc2c(c1)NC(=O)C(C(C)C)N2 (stereo not drawn),-0.449% (inactive),
CCCN(CCC)C(=O)C(Cc1ccccc1)NS(=O)(=O)c1ccc2c(c1)c(=O)n(C)c(=O)n2C (stereo not drawn),0.449% (inactive),
O=C1Cc2cc(S(=O)(=O)Nc3ccc(OC(F)(F)F)cc3)cc3c2N1CCC3,6.23% (inactive),
Cc1ccc(Cl)cc1N1CCN(C(=O)c2cn(C)c3ccc(S(=O)(=O)N(C)C4CCCCC4)cc3c2=O)CC1,-0.507% (inactive),
Cc1ccc(-c2nc(Cn3c(=O)cc(-c4ccccc4)c4c(C)nn(C)c43)c(C)o2)cc1,-0.408% (inactive),
CC(NC(=O)CCc1cn(Cc2ccccc2Cl)c2ccccc12)c1ccccc1 (stereo not drawn),2.65% (inactive),
CCc1ccccc1OCCSc1nc(-c2cccs2)nc2cc(=O)[nH]n12,0.201% (inactive),
O=c1cc(CSc2ncn[nH]2)[nH]c2ccc(F)cc12,0.491% (inactive),
CCOc1ccc(OCC)c(Nc2nc3ccccc3n3nnnc23)c1,1.77% (inactive),
Cc1cc(C)c(NC(=O)Cn2c(SCC(=O)NCc3ccccc3)nc3ccccc32)c(C)c1,-0.55% (inactive),
CCC(=O)N1CCc2cc(CNC(=O)Nc3ccccc3Cl)ccc21,0.103% (inactive),
COc1cc(C)ccc1OCCSc1nc2ccc(NC(=O)c3ccc(C)cc3)cc2s1,0.344% (inactive),
CCS(=O)(=O)N1CCC(n2c(C)nc3cccnc32)CC1,0.706% (inactive),

Structure (SMILES),IkBa stabilization activation,Potency
Cc1ccc(C)c(CN2C(=O)c3ccccc3S(=O)c3ccc(C(=O)N4CCOCC4)cc32)c1 (stereo not drawn),0.246% (inactive),
CCOc1ccc(-c2cc3nc(C4CCN(C(=O)OC(C)(C)C)CC4)c(C(=O)Nc4ccc(C(=O)OC)cc4)cn3n2)cc1,-0.305% (inactive),
O=C(CC1Oc2ccccc2NC1=O)NCc1ccc(F)cc1 (stereo not drawn),2.65% (inactive),
CCOc1ccc(CCNC(=O)c2c(C)oc3ncn(C)c(=O)c23)cc1,-0.592% (inactive),
Cc1ccc2nc(-c3ccc(C)c(NC(=O)Cc4ccccc4)c3)oc2c1,-2.33% (inactive),
O=C1OC(C(=O)Nc2cccc(Br)c2)Cc2ccccc21 (stereo not drawn),-0.928% (inactive),
COC(=O)c1cc2occc2n1Cc1nc(-c2ccccc2C)oc1C,-1.31% (inactive),
COc1ccc(CNS(=O)(=O)c2ccc(-c3cnc(C4CC4)o3)cc2)cc1,-0.844% (inactive),
CCN(CC)c1ccc(NC(=O)Cn2nc3c(cc2=O)CCCC3)c(C)c1,2.3% (inactive),
CCCSc1nc2sc3c(c2c(=O)n1-c1cccc(Br)c1)CC(C)(C)OC3,1.69% (inactive),
Cc1ccc(Cl)cc1NC(=O)C(C)n1nnc2sc(-c3ccccc3)cc2c1=O (stereo not drawn),-1.77% (inactive),
CCOC(=O)c1c(C)[nH]c(C)c1S(=O)(=O)N(C)CC(=O)N1CCN(c2ccccc2)CC1,0.594% (inactive),
CC(=O)Nc1ccc2nc(SCCOc3cc(C)cc(C)c3)sc2c1,-0.0445% (inactive),
CCOC(=O)c1c(C)[nH]c(C)c1S(=O)(=O)NCC(=O)NCc1cccc(C)c1,0.835% (inactive),
CC(=O)c1ccc(Oc2cc(C)nc(-n3nc(C)cc3C)n2)cc1,,6.31 µM (active)
COc1ccc(-c2nn3c(-c4ccc(OC)cc4)nnc3c3ccccc23)cc1,-0.528% (inactive),
Cc1cc(OCC(=O)NCC2(N(C)C)CCCCC2)cc(C)c1Cl,1.43% (inactive),
COc1ccc(CNc2nc(-c3ccccc3)nn2C(=O)c2ccccc2OC)cc1,0.945% (inactive),
COCC(C)NS(=O)(=O)c1ccc(N2CCCCS2(=O)=O)cc1 (stereo not drawn),-0.0651% (inactive),
O=C(NCCCO)C(=O)Nc1c2c(nn1-c1ccccc1)CSC2,-1.36% (inactive),
CCCCOC(=O)CSc1ncnc2sc3c(c12)CCC(C)C3 (stereo not drawn),3.48% (inactive),
Cc1cc2c(cc1S(=O)(=O)CCC(=O)Nc1ccc(OC(F)(F)F)cc1)OCC(=O)N2,6.21% (inactive),
Cc1ccc(NC2=C(c3ccc(C(F)(F)F)cc3)C(=O)c3ccccc32)cc1F,6.11% (inactive),
CCN(CC)c1ccc(NS(=O)(=O)c2cc(-c3cc(C)no3)ccc2C)c(C)c1,0.135% (inactive),
O=C1CC(c2nnc(Cc3ccc(Cl)cc3)o2)CN1c1ccccc1 (stereo not drawn),2.11% (inactive),
Cc1cccc(-n2c(SCC(N)=O)nc3c(oc4ccccc43)c2=O)c1,-0.917% (inactive),

Structure (SMILES),IkBa stabilization activation,Potency
CCN(CCCNC(=O)c1c(C)oc2ncn(CC(C)C)c(=O)c12)Cc1ccccc1,1.93% (inactive),
Cc1ccc(N(C)C(=O)C2CCN(S(=O)(=O)c3ccc4c(c3)CCCN4C(=O)C3CCC3)CC2)cc1,2.75% (inactive),
CCS(=O)(=O)c1nc(S(=O)(=O)c2ccc(C)cc2)c(NCc2ccc(Cl)cc2)s1,0.738% (inactive),
CCc1cccc(NC(=O)Cn2nc(CC)n3c(cc4cc(C)ccc43)c2=O)c1,6.39% (inactive),
Cc1cccc(NC(=O)Cn2c(C(F)(F)F)nc3ccccc32)c1C,2.61% (inactive),
CCc1nn(CCCC(=O)NC(C)c2ccccc2)c(=O)c2cc3occc3n12 (stereo not drawn),0.87% (inactive),
CCCN1CCN(CCCNC(=O)c2cnn(-c3ccc(C)cc3)c2-n2cccc2)CC1,-2.29% (inactive),
COc1cccc(CNC(=O)C2CCC(CNS(=O)(=O)c3cccs3)CC2)c1 (stereo not drawn),-3.86% (inactive),
CCCNC(=O)CCn1nc(-c2ccccc2)c2ccccc2c1=O,2.39% (inactive),
COc1ccc(-n2c(C)nc3c(cnn3-c3ccc(F)cc3)c2=O)cc1,-2.95% (inactive),
CCOC(=O)c1scc(-c2ccc(C)cc2)c1S(=O)(=O)Nc1cc(C)ccc1C,0.745% (inactive),
CN(C)CCN(Cc1ccccc1)S(=O)(=O)c1csc(C(N)=O)c1,-0.756% (inactive),
Cc1ccc(S(=O)(=O)c2nnn3c2nc(N2CCN(c4ccccc4F)CC2)c2cc(Cl)ccc23)cc1C,-1.33% (inactive),
CCOc1ccc(N(CC)S(=O)(=O)N2CCCC(C(=O)NCc3ccc(Cl)cc3)C2)cc1 (stereo not drawn),0.399% (inactive),
Cc1cc(C)cc(NS(=O)(=O)c2ccc3[nH]cc(C(=O)N4CCCCC4)c(=O)c3c2)c1,2.33% (inactive),
Cc1ccc(CNS(=O)(=O)c2ccc(-c3cc(C(F)(F)F)on3)s2)cc1,-4.13% (inactive),
CCCOC(=O)Cc1c(O)c2ccccc2[nH]c1=O,0.442% (inactive),
COc1ccc(Cl)cc1NC(=O)CSc1nc2ccccc2c2nc(-c3ccccc3)nn12,0.00394% (inactive),
O=C(CCn1c(=O)c2ccccc2n(Cc2ccc(Cl)cc2)c1=O)NCc1ccc2c(c1)OCO2,-0.548% (inactive),
Cc1ccccc1CNC(=O)CCCn1nc(C)c2sc3ccccc3c2c1=O,-0.00104% (inactive),
O=C(CS(=O)(=O)c1cccc2nsnc12)N1CCN(c2cccc(Cl)c2)CC1,0.629% (inactive),
CCCCN(CC)CCCNC(=O)c1nn(C)c2c1CSc1ccccc1-2,2.35% (inactive),
CCn1cc(C(=O)N(C)Cc2ccccc2)c(=O)c2cc(S(=O)(=O)N3CCCCCC3)ccc21,1.18% (inactive),
Cc1ccc(-c2nn(CCC(=O)Nc3ccc(OC(F)(F)F)cc3)c(=O)c3ccccc23)cc1,-1.64% (inactive),
CCc1nc2onc(C)c2c(=O)n1CC(=O)O,2.07% (inactive),
COc1ccc(-c2nc3nc(C)cc(C)n3c2Nc2c(C)cccc2C)cc1,4.16% (inactive),
